Source: PubChem BioAssay
The list is not random: actives were taken first. Their share in the collection is about 12%.
L3MBTL1 block: L3MBTL1 (human) inhibition; Q9Y468; AlphaScreen L3MBTL1–H3K9me1 peptide binding; Potency, µM (top dose mostly 57.1 µM), for the others: at the top dose activity, negative = inhibition, hits mostly inhibitors; 230,000 compounds, 0.66% hits; further: on the % scale 0 is the no-effect control and ±100 the full control effect; nearly all actives have a fitted effect of over 60% in size
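AlphaScreen assay: L3MBTL1 (50 nM final) was preincubated 30 min at room temperature with biotinylated H3(1-15)K9me1 peptide (75 nM final), then 30 min with library compounds; streptavidin donor and nickel chelate acceptor beads (10 ug/mL final) added, 30 min dark.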
HP1b chromo inh: inhibitors of HP1-beta chromodomain binding to methylated histone tails. AlphaScreen HP1-beta / biotin-H3K9me3 peptide binding. Potency, µM (series often up to 114 µM), for the others: at the highest dose activity change, negative = inhibition, hits mostly inhibitors. 390,000 compounds, 0.56% hits; further: nearly all actives have a fitted effect of over 70% in size
Target sequence (P83916 whole entry, looked up): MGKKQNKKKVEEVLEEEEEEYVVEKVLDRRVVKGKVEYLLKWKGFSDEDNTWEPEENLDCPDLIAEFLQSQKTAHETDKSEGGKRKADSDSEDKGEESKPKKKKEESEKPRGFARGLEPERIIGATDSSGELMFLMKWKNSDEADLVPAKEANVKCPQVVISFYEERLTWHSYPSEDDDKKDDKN
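AlphaScreen: HP1-beta (50 nM) preformed 30 min with biotin-H3(1-18)K9me3 peptide (50 nM) in PBS pH 7.4, 0.01% Tween-20. Compound added for 30 min at RT, then streptavidin donor/nickel chelate acceptor beads (10 ug/mL) for 30 min.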
G9a block: blocks human histone lysine methyltransferase G9a; Q96KQ7; G9a H3K9 monomethylation, AlphaScreen, 2 h; Potency, µM (doses to about 102 µM), inactives show at the highest dose activity, negative = inhibition, usual class: inhibitors; 350,000 compounds, 8.8% hits; further: on the % scale 0 is the no-effect control and ±100 the full control effect; nearly all actives have a fitted effect of over 75% in size
Target sequence (Q96KQ7 913-1193 limits assumed): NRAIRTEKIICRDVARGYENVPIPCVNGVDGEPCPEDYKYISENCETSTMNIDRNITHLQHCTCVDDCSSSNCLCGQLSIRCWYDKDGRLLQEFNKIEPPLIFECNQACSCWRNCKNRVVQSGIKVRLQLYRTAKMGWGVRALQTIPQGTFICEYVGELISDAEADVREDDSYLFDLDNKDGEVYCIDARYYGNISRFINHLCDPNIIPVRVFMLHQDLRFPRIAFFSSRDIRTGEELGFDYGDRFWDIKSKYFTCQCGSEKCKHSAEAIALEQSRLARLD
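AlphaScreen detection with an anti-monomethyl H3K9 antibody quantified product after a 2 h room-temperature reaction containing 500 nM biotinylated H3K9 peptide, 20 µM SAM and 20 nM enzyme, which had been preincubated 15 min with compound.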
BAZ2B block: inhibitors of human BAZ2B bromodomain; Q9UIF8; AlphaScreen BAZ2B-H3K14Ac peptide displacement; Potency, µM (top dose mostly 114 µM), inactives show at the top dose activity change, negative = inhibition, actives largely listed as inhibitors; 360,000 compounds, 4.4% hits; AID 504333; further: on the % scale 0 is the no-effect control and ±100 the full control effect; nearly all actives have a fitted effect of over 60% in size
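AlphaScreen luminescence quantifies BAZ2B engagement of H3K14Ac peptide; the protein and biotinylated peptide are both at 50 nM final, buffer PBS pH 7.4 with 0.01% Tween-20, all steps at room temperature.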
JMJD2A Tudor inh: blocks the human JMJD2A Tudor domain. AlphaScreen JMJD2A-Tudor / H3K4me3 peptide binding. Potency, µM (titrated, usually from 114 µM), without a hit: top-dose activity change, negative = inhibition, usual class: inhibitors. 390,000 compounds, 4.4% hits. AID 504339; further: on the % scale 0 is the no-effect control and ±100 the full control effect; nearly all actives have a fitted effect of over 50% in size
Sfp inh: blocks B. subtilis Sfp PPTase activity. Biochemical Sfp PPTase activity, qHTS. Q9F4F7. Potency, µM, without a hit: largest response in the series, negative = inhibition, hits mostly inhibitors. 310,000 compounds, 3.5% hits;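 further: the enzyme is Sfp with the accession as filed and its product quenches rhodamine fluorescence; 0% = enzyme reaction without inhibitor and -100% = no enzyme wells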
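After 15 min at room temperature with compound, 15 nM Sfp received 5 uM rhodamine-CoA plus 12.5 uM BHQ-2-ybbR (50 mM Hepes pH 7.6, 10 mM MgCl2). Rate came from the fluorescence difference over 30 min, ex 525/em 598 nm.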
* = called active by the depositor; ! = not active in a repeat; [ ] = remark or other dose. The call rests on the fitted dose curve; in most records, active means well fitted curve in the direction sought with a large enough effect; inconclusive means small, poorly fitted or top-dose-only effect, or another doubt; inactive means no such curve, though single readings can be large; an effect the other way counts as inactive or inconclusive. Potency means the concentration at half of the fitted maximal effect.

Results for O=c1cc(-c2ccccc2)oc2cc(O)cc(O)c12 ?
HP1b chromo inh: 15.5%; G9a block: -2.7%[21.5 µM]; JMJD2A Tudor inh: -25.2%; Sfp inh: 6.4%

What do the screens show for `O=C(CSc1n[nH]c(-c2cccnc2)n1)Nc1cccc(Cl)c1`?
HP1b chromo inh: 81.9%; G9a block: 50.1µM*; BAZ2B block: 2.3%; JMJD2A Tudor inh: -9.2%; Sfp inh: 9.4%

How did CCOC(=O)C1CCCN(S(=O)(=O)c2ccc3c4c2CC(=O)N4CC(C)S3)C1 (stereo unspecified) do in these assays?
L3MBTL1 block: -3.2%; HP1b chromo inh: 37.2%; G9a block: 44.7µM*; BAZ2B block: -28.0%; JMJD2A Tudor inh: -15.2%; Sfp inh: 0.1%

What do the screens show for `CCOc1ccc(C2CC(=O)n3nc(-c4ccc(C)cc4)nc3S2)cc1OC` (stereo unspecified)?
HP1b chromo inh: 51.0%; G9a block: -22.8%[59 µM]; BAZ2B block: -0.5%; JMJD2A Tudor inh: 1.0%

What do the screens show for `C#CCOCCOCCOCCNc1nc(N2CCN(C(=O)CCCCCCCCCCNC(=O)[C@@H](CCC(=O)O)n3cc(CCCCCN)nn3)CC2)nc(N2CCN(C(=O)CCCCCCCCCCNC(=O)[C@H](CCCCN)n3cc(C[C@@H](C)CC)nn3)CC2)n1`?
L3MBTL1 block: -6.0%; HP1b chromo inh: -3.0%; G9a block: -15.7%[2.33 µM]; BAZ2B block: inconclusive; JMJD2A Tudor inh: 56.2µM*

How did Cc1ccc(N(C(=O)Cn2nnc3ccccc32)C(C(=O)NCc2ccco2)c2ccc(C)o2)cc1 (stereo unspecified) do in these assays?
L3MBTL1 block: 1.4%; HP1b chromo inh: 5.1%; G9a block: inconclusive; BAZ2B block: -36.6%; JMJD2A Tudor inh: -12.3%; Sfp inh: -26.1%

Results for CCOc1ccccc1N1C(=O)CC(Sc2n[nH]c(-c3ccccc3)n2)C1=O (stereo unspecified) ?
L3MBTL1 block: -3.3%; HP1b chromo inh: 12.6µM*; G9a block: 1.58µM*; BAZ2B block: inconclusive; JMJD2A Tudor inh: 1.41µM*; Sfp inh: 35.5µM*

Results for C=C1CCN(c2ccc(C(=O)NCc3ccccc3)cc2[N+](=O)[O-])CC1 ?
L3MBTL1 block: -2.6%; HP1b chromo inh: -5.7%; G9a block: 22.4µM*; BAZ2B block: inconclusive; JMJD2A Tudor inh: inconclusive; Sfp inh: 0.2%

Results for NS(=O)(=O)c1ccc(NC(=O)C2Cc3ccccc3N2C(=O)c2ccccc2)cc1 (stereo unspecified) ?
HP1b chromo inh: 20.0%; G9a block: 9.8%[12.7 µM]; BAZ2B block: -3.9%; JMJD2A Tudor inh: 2.3%

Results for CC(C)C(CCNC(=O)CC(Cc1ccccc1)c1ccco1)c1ccco1 (stereo unspecified) ?
L3MBTL1 block: -22.2%; HP1b chromo inh: 0.1%; G9a block: -26.2%[0.501 µM]; BAZ2B block: 50.1µM*; JMJD2A Tudor inh: inconclusive; Sfp inh: -26.6%

Results for O=C(Nc1ccc(N2CCOCC2)cc1N1CCOCC1)c1ccco1 ?
L3MBTL1 block: 5.7%; HP1b chromo inh: inconclusive; G9a block: inconclusive; BAZ2B block: 1.9%; JMJD2A Tudor inh: 56.2µM*; Sfp inh: 7.6%

Results for Cc1ccc(C)c(CNC(=O)CCn2cccn2)c1 ?
HP1b chromo inh: 103.8%; G9a block: 13.4%[59 µM]; BAZ2B block: -9.8%; JMJD2A Tudor inh: -8.0%

What do the screens show for `Cc1ccc(OCCN2CCN(CC(O)Cn3c4ccccc4c4ccccc43)CC2)cc1` (stereo unspecified)?
L3MBTL1 block: inconclusive; G9a block: 8.91µM*; BAZ2B block: 20µM*; Sfp inh: 44.7µM*

What do the screens show for `Cc1ccc(N2C(=O)Cc3ccccc3C2=O)cc1`?
HP1b chromo inh: -7.0%; G9a block: -13.5%; BAZ2B block: -21.9%; JMJD2A Tudor inh: -28.4%; Sfp inh: 7.2%

How did O=C(COc1ccc(Br)cc1)NCCN1CCCC1 do in these assays?
L3MBTL1 block: 0.0%[2.29 µM]; HP1b chromo inh: 29.9%; G9a block: 18.4%[0.501 µM]; BAZ2B block: 8.6%; JMJD2A Tudor inh: -6.6%; Sfp inh: 16.4%

How did COC(=O)c1ccccc1NC(=O)c1ncoc1-c1ccco1 do in these assays?
HP1b chromo inh: -12.7%; G9a block: -0.6%[59 µM]; BAZ2B block: -6.5%; JMJD2A Tudor inh: -18.2%

Results for Cc1ccc2c(c1)N(CC(=O)Nc1ccccc1C(F)(F)F)C(=O)c1cccnc1O2 ?
HP1b chromo inh: 10.6%; G9a block: -7.7%[59 µM]; BAZ2B block: 3.7%; JMJD2A Tudor inh: -4.3%

Results for Cn1nnnc1SCCNC(=O)C1CCC(=O)N(CCc2cccc(F)c2)C1 (stereo unspecified) ?
HP1b chromo inh: 29.0%; G9a block: 0.159µM*; BAZ2B block: 4.3%; JMJD2A Tudor inh: 10.9%; Sfp inh: 13.3%

How did C=CCc1ccccc1OCC(O)CN1CCOCC1 (stereo unspecified) do in these assays?
HP1b chromo inh: 44.6%; JMJD2A Tudor inh: -14.8%

Results for O=S(=O)(c1ccccc1)N1CCC[C@@]2(CCN(Cc3ccccc3)C2)C1 ?
G9a block: -3.5%[12.7 µM]; Sfp inh: 13.2%

What do the screens show for `COc1ccccc1CNC(=O)CC1N=C2c3ccccc3N=C(SCC(=O)Nc3ccc(F)cc3)N2C1=O` (stereo unspecified)?
HP1b chromo inh: 22.1%; G9a block: 9.4%[59 µM]; BAZ2B block: 4.9%; JMJD2A Tudor inh: -25.7%

Results for Cc1cc(C)c(NC(=O)C(C)Sc2nnc(-c3ccco3)n2-c2ccccc2)c(C)c1 (stereo unspecified) ?
L3MBTL1 block: 3.0%; G9a block: -8.9%; BAZ2B block: -11.5%; Sfp inh: 13.1%

Results for CC(C)NCC(O)COc1cccc2ccccc12 (stereo unspecified) ?
HP1b chromo inh: 40.8%; G9a block: 3.16µM*!; BAZ2B block: 0.0%; JMJD2A Tudor inh: -13.1%; Sfp inh: -2.9%

Results for Cc1ccc(NC(=O)CC2Oc3ccc(C)cc3NC2=O)cc1 (stereo unspecified) ?
HP1b chromo inh: 9.8%; G9a block: inconclusive; BAZ2B block: -24.5%; JMJD2A Tudor inh: -16.9%; Sfp inh: 3.1%

How did COC(=O)c1ccc(-n2c(C)cc(C(=O)COC(=O)CNS(=O)(=O)c3ccc(C)cc3)c2C)cc1 do in these assays?
L3MBTL1 block: -3.4%; HP1b chromo inh: -13.2%; G9a block: inconclusive; BAZ2B block: -33.7%; JMJD2A Tudor inh: 22.4µM*; Sfp inh: 8.0%

How did CC(C)Sc1nnc(CNC(=O)C23CC4CC(CC(C4)C2)C3)n1Cc1ccccc1 do in these assays?
L3MBTL1 block: 1.0%; HP1b chromo inh: 28.4%; G9a block: 31.6µM*; BAZ2B block: 1.3%; JMJD2A Tudor inh: -13.0%; Sfp inh: -5.7%

How did COCCCNCCOc1cc(C(C)C)ccc1C do in these assays?
L3MBTL1 block: 23.1%; HP1b chromo inh: inconclusive; G9a block: inconclusive; BAZ2B block: 79.4µM*; JMJD2A Tudor inh: 3.16µM*; Sfp inh: -11.9%
